This is part of a sample that, as a whole, favours compounds with a hit. Of some 79,000 tested, about 15% had one in any assay. Values without a mark were called inactive. The source made the active and inactive calls. Cut-off read from the data, not from the text of the source: active = growth inhibition above about 70%; inactive = the rest. Where a SMILES comes first, the peptide text is derived from it. The star is where a group is joined. ONp = O=[N+]([O-])c1ccc(O*)cc1; Cbz = O=C(OCc1ccccc1)*; OBn = c1ccc(CO*)cc1
Experiments:
[1] = NCI Yeast Anticancer Drug Screen. Data for the rad50 strain (AID 155);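 note: 0% = growth of vehicle-only cultures of the same strain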; settings: S. cerevisiae rad50 strain growth inhibition; at 50.0 µM; hits give high values
Method in brief: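 Growth of the mutant yeast was measured after compound exposure and referenced to vehicle-treated cultures.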

[2] = NCI Yeast Anticancer Drug Screen. Data for the mec2-1 strain (AID 157); settings: S. cerevisiae mec2-1 strain, at 50.0 µM, hits give high values
Method in brief: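 Compounds were applied to mec2-1 yeast cells. Their growth was then compared with that of vehicle-treated cultures to give growth inhibition.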

[3] = NCI Yeast Anticancer Drug Screen. Data for the sgs1 mgt1 strain (AID 161);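 note: 0% = growth of cultures given vehicle only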; settings: S. cerevisiae sgs1 mgt1 strain, at 50.0 µM, hits give high values
Method in brief: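 Yeast cells carrying a defined DNA-repair defect were exposed to test compounds. Growth inhibition was measured relative to vehicle-treated controls.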

[4] = NCI Yeast Anticancer Drug Screen. Data for the cln2 rad14 strain (AID 165);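 note: 0% = growth equal to vehicle treated cultures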; settings: S. cerevisiae cln2 rad14 strain, at 50.0 µM, hits give high values
Method in brief: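 Strain: cln2 rad14 yeast, altered in cell cycle control and DNA damage repair. Read-out: growth inhibition vs vehicle.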

[5] = NCI Yeast Anticancer Drug Screen. Data for the bub3 strain (AID 167); settings: S. cerevisiae bub3 mutant strain, at 50.0 µM, hits give high values
Method in brief: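 Whole-cell yeast assay. The mutant strain was incubated with compounds, and growth inhibition was determined by comparison with vehicle-treated cells.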

[6] = NCI Yeast Anticancer Drug Screen. Data for the mlh1 rad18 strain (AID 175); settings: S. cerevisiae mlh1 rad18 strain growth inhibition; at 50.0 µM; hits give high values
Method in brief: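 A repair-deficient yeast strain is exposed to test compound, and growth is scored relative to vehicle-treated controls.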

| Compound | growth inhibition [1] | growth inhibition [2] | growth inhibition [3] | growth inhibition [4] | growth inhibition [5] | growth inhibition [6] |
| --- | --- | --- | --- | --- | --- | --- |
| CC(C)CNc1ncnc2c1ncn2C | -2.2% | -4.85% | -4% | -18.9% | 1.1% | -0.25% |
| OCCCc1nc2ccccc2[nH]1 | -10.3% | -21.8% | -15.1% | 8.85% | -17.7% | 11.1% |
| N#Cc1nnc2cc(-c3ccccc3)nn2c1-c1cccs1 | 0.6% | -8.6% | 15.8% | 21.1% | 4.1% | 6.35% |
| COc1ccc(C=C2C(=O)OC(C)(C)OC2=O)cc1OC | -6.7% | -8.85% | -8.5% | 30% | -23.8% | -4.85% |
| CCOC(=O)c1ccc(NCc2nc3ccccc3nc2C)cc1 | -17.8% | -4% | -18% | -29.1% | 1.95% | -19.2% |
| O=C(O)CC(Nc1ncccn1)C(=O)O (stereo unspecified) | 3.05% | 6% | 10.7% | 24.1% | -6.1% | 5.4% |
| CC(C)COC(=O)c1ccc(C(C)C)cc1 | 9.35% | 8.8% | 4.6% | -9.8% | 5.1% | 4.45% |
| OCCOCn1nc(-c2ccccc2)nc1-c1cnccn1 | -13.4% | -4.55% | -20.3% | -27.9% | -38.1% | -24.1% |
| N#CC(C#N)=C1C=Cc2ccccc2O1 | 27.9% | -1.35% | 0.9% | 5.15% | -1.4% | 43.9% |
| COc1ccc2c(c1)C(=O)[C@]1(C)C3(C)OC(=O)C(c4ccccc43)[C@]21C (stereo partly specified) | 2.6% | -8.6% | -13.8% | 9.3% | -17.6% | 12.6% |
| CCCCCCCCSc1nc(Nc2cc(C(C)(C)C)c(O)c(C(C)(C)C)c2)nc(SCCCCCCCC)n1 | 41.6% | 1.95% | 13.1% | 34.1% | -0.9% | 28.4% |
| O=NN(CCCl)C(=O)NC1CCC(CC2CCC(NC(=O)N(CCCl)N=O)CC2)CC1 (stereo unspecified) | 24.9% | 5.6% | 8.05% | 29.5% | -6.45% | 10.6% |
| COc1cc(C(c2c(O)c3ccccc3oc2=O)N2CCCC2)cc(OC)c1OC (stereo unspecified) | -1.2% | 5% | 7.05% | 4.05% | -0.3% | 2.7% |
| CCN(CC)c1ccc(N=C2C=C(C(=O)Nc3ccc(C(=O)O)cc3)C(=O)c3ccccc32)c(C)c1 | -10.2% | -25% | -16.9% | 0.9% | -0.65% | -18.2% |
| CN=NN(C)C(=O)NC | -11.9% | 0.7% | 10.1% | -13% | -25% | 30.4% |
| COc1cccc(/C=C2\CCC(C)(CN(C)C)C2=O)c1 (stereo unspecified) | 32.9% | 9.1% | 38.9% | 29.2% | 13.2% | 29.9% |
| COc1ccc(C(=O)CC2=Nc3nnc(CCCCCCCc4nnc5n4C(=O)C(CC(=O)c4ccc(OC)cc4)=N5)n3C2=O)cc1 | -5.95% | -1.9% | -16.4% | 18.9% | 0.1% | -24.1% |
| CC(=O)N(C)c1ccc(N=CN(C)C)cc1 | -80.3% | -27.5% | -34.3% | -11.8% | 2.9% | -27.9% |
| O=C1c2ccccc2C(=O)N1/N=C1/SC(=Nc2ccccc2)C(=Nc2ccccc2)N1c1ccccc1 | 6.3% | 0% | 15% | 26.4% | 14.8% | 20.1% |
| CC(C)(C)c1ccc(OCC(=O)O)cc1 | -17.3% | -12% | -7.2% | -17.4% | -8.4% | -6.6% |
| c1ccc(-c2cc(-c3ccccc3)c(-c3ccccc3)c(-c3ccccc3)c2)cc1 | 32.1% | 10.1% | 19.4% | 12.4% | -4.1% | 13% |

| Compound | growth inhibition [1] | growth inhibition [2] | growth inhibition [3] | growth inhibition [4] | growth inhibition [5] | growth inhibition [6] |
| --- | --- | --- | --- | --- | --- | --- |
| CN1C=CC=CC1=C1C(=O)c2ccccc2C1=O | 26.8% | 12.6% | 17.2% | 35.6% | -2.1% | 23.2% |
| O=[N+]([O-])C1CC(O)C(O)CC1c1ccc2c(c1)OCO2 (stereo unspecified) | 11.1% | 7.25% | 1.7% | 3.05% | 1.95% | 3.7% |
| c1cn2cnnc2n2cnnc12 | -2.7% | -13% | -15.6% | -32% | -0.8% | -9.8% |
| CCCCCCCCCCCCOc1ccc2ccccc2c1 | -7.2% | 15.9% | 0.85% | -17.6% | -6.45% | -8.15% |
| CCc1ccc(C(=O)O)o1 | -9% | -12.1% | -7.35% | 7.8% | 12.7% | 12.3% |
| OCc1ccccc1 | 37% | 19.2% | 0.1% | -14.7% | 29.4% | 26.1% |
| c1cc(C[S+]2CCCC2)ccc1C[S+]1CCCC1 | -17.9% | -30.9% | -32% | -21.1% | -12.4% | -22.3% |
| Cc1cc(C)c2nc3c(c(C(O)C4CCCCN4)c2c1)CC/C3=C\c1ccc(Cl)cc1 (stereo unspecified) | -28.8% | -22.4% | 16.9% | -7.75% | -23.9% | -4.75% |
| Cc1ccc(C)c(NC(=O)C(=O)C(C(=O)c2ccc3ccccc3c2)C2OC(=O)c3ccccc32)c1 (stereo unspecified) | 23.9% | 15.8% | 35.9% | 23.5% | 4.15% | 13.7% |
| O=[N+]([O-])c1ccc(F)c(Cl)c1 | -10.7% | -25.1% | -1.6% | 4.55% | 9.3% | -7.25% |
| COC(=O)c1ccccc1-c1ccccc1C(=O)OC | 7.75% | 18.1% | 10.8% | 25.8% | 15.4% | 13.7% |
| Cc1cc2sc(C)[n+](CCCOS(=O)(=O)[O-])c2cc1C | -22.6% | -23.9% | -40% | 36.3% | -0.95% | -35.9% |
| O=C(Nc1ccccc1)c1cccnc1 | -4% | -18.4% | -0.2% | -13.9% | -2.75% | -2.65% |
| CN1C(=O)NC(C)(CCOCc2ccccc2)C1=O (stereo unspecified) | 8.85% | 0.45% | 0.25% | -1.25% | 6.65% | 8.65% |
| Cc1cc(N)c(NC2OC(CO)C(O)C2O)cc1C (stereo unspecified) | -25.1% | 0.8% | 4.75% | -43.1% | 41.1% | 19.7% |
| O=C(CNC(=O)C(CCC(=O)OCc1ccccc1)NC(=O)OCc1ccccc1)NCC(=O)NC(CO)C(=O)NCC(=O)Oc1ccc([N+](=O)[O-])cc1 (stereo unspecified) (Cbz-E(OBn)GGSG-ONp; configuration not given here) | 3.75% | 8.05% | 21.4% | -7.85% | 1.65% | 20.4% |
| NC(=O)SCCC(N)C(=O)O (stereo unspecified) | 8.4% | 27.5% | 3% | 12.7% | 17.9% | -4.9% |
| NCCCNCCCCNCCCNCc1c2ccccc2c(CNCCCNCCCCNCCCN)c2ccccc12 | 90.7% (active) | 93.1% (active) | 93.2% (active) | 91.9% (active) | 91.8% (active) | 90.8% (active) |
| S=C=Nc1ccc(CSc2nc3ccccc3[nH]2)cc1 | 0.8% | -9.25% | 12.8% | 2.4% | 9.4% | -11.2% |
| c1ccc(-c2ccc(-c3ccccc3)c(-c3ccc4c(c3)CCC4)c2-c2ccccc2)cc1 | 14.1% | 13.3% | 7.25% | 13.9% | -3.85% | 21.8% |
